The source of these data is PubChem BioAssay AID1745848 (National Center for Advancing Translational Sciences (NCATS), 2022).

In all, about 2,100 compounds went through this assay and about 940 (45%) were called active. Inconclusive results (about 48%) are left out. The call rests on the fitted dose curve; in most records, active means well fitted inhibition curve with a large enough effect; inconclusive means small, poorly fitted or top-dose-only effect; inactive means no such curve, though single readings can be large or run the other way. The set was probably picked from earlier hits. The list shows a part of the results.
Potency means the concentration at half of the fitted maximal effect.

A short description of this assay: Confirmatory qHTS for Inhibitors of ATXN expression. Further: nearly all actives have a fitted effect of over 65% in size. The conditions noted are these: ATXN2-luciferase reporter cells, luminescence, 24 h; series mostly up to 11.5 µM. A digest of the protocol: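 A titration, incubated 24 h with reporter cells expressing ATXN2-luciferase. Luminescence (SteadyGlo) gives ATXN2 expression, multiplexed GF-AFC fluorescence gives viability; normalised to DMSO and medium-only wells.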
On the technique in general: Quantitative high-throughput screening tests each substance at several concentrations.
In the case of `COc1cccc(/C=N/NC(=O)c2nc(-c3ccccc3)cc(-c3ccccc3)n2)c1O`, the Potency was 1 µM (active).

In the case of `O=C(OCCN1C(=O)c2cccc3c(N4CCOCC4)ccc(c23)C1=O)c1ccccc1Cl`, the Potency was 5.01 µM (active). `COc1ccc(-c2csc(N(CCCN(C)C)C(=O)c3ccccc3Cl)n2)cc1`: the Potency is 3.16 µM (active). The same measure for `O=C(N/N=C(\Cc1ncc[nH]1)c1ccccc1)c1ccncc1`: 10 µM (active). For the compound `COc1ccccc1-c1cc2nc(-c3ccccc3)cc(N3CCN(C(=O)c4ccco4)CC3)n2n1`, the Potency is 12.6 µM (active). The figure for `CCOC(=O)C1CCN(c2cc3c(cc2NC(=O)c2ccccc2OCC)n(C)c(=O)n3C)CC1` is 28.2 µM (active); for `c1ccc(-c2cccc(-c3ccccn3)n2)nc1` it is 0.112 µM (active); for `Cc1cc(C)cc(NC(=O)/C(C#N)=C/c2cn(CC(=O)NCc3ccco3)c3ccccc23)c1` it is 1.78 µM (active). The figure for `COc1ccc(-c2csc3ncnc(Sc4nnnn4C)c23)cc1` is 3.16 µM (active); for `CCN(CC)c1nc(-c2ccccn2)nc(-c2ccccc2)c1C#N` it is 7.08 µM (active). The figure for `O=C(Nc1nccs1)c1cccc(N2C(=O)c3cccc4c([N+](=O)[O-])ccc(c34)C2=O)c1` is 20 µM (active); for `CCc1cc2c(N3CCN(c4nnc(CC)s4)CC3)ncnc2s1` it is 3.55 µM (active).

In the case of `N=c1c2c(n(Cc3ccc(Br)cc3)c3c1CCC3)CCCC2`, the Potency is 1.12 µM (active). For `COc1ccc(OC)c(C(=O)/C=C/c2ccccc2C(F)(F)F)c1`, the Potency was 3.16 µM (active). `COc1ccc(CC(=O)Nc2nc(-c3ccc(OC)c(OC)c3)cs2)cc1OC`: the Potency was 3.16 µM (active).

Regarding `COc1ccc(N(C(=O)c2snc(C(N)=O)c2N)C(C(=O)NCc2ccc(F)cc2)c2ccc(O)cc2)cc1` (centres undefined), the Potency result was “inactive”. The entry for `CCc1nc2ccccc2c(C(=O)OCC(=O)Nc2ccc(NC(C)=O)cc2)c1C` is “inactive”; for `CCCN(CCC)S(=O)(=O)c1ccc(C(=O)Nc2nnc(-c3cc(OC)cc(OC)c3)o2)cc1` it is 1.58 µM (active). Take `CCC(=O)NC(c1ccc(OC)c(OC)c1)c1cc(Cl)c2cccnc2c1O` (centres undefined): the Potency is 2.82 µM (active).

As for `O=[N+]([O-])c1ccccc1S(=O)(=O)Nc1cccc2cccnc12`, the Potency was 10 µM (active).

Consider `Cc1c(N/N=C(\C#N)C(=O)c2ccccc2)c(=O)n(-c2ccccc2)n1C`, for which the Potency is 2.51 µM (active). Consider `CCCCC(=O)NC(c1ccc(Cl)cc1Cl)c1ccc2cccnc2c1O` (centres undefined), for which the Potency was 0.708 µM (active).

As to `Cc1cc(C)nc(N/N=C2/CCCC/C2=C\c2ccccc2)n1`, the Potency was 2.82 µM (active). The figure for `COc1ccc(-c2cc(CNc3nc(NC(C)C)nc4cc(-c5ccccc5)sc34)on2)cc1` is 11.2 µM (active); for `Cc1cnc(C(=O)NNC(=O)c2ccc(Br)cc2)cn1` it is 25.1 µM (active). Turning to `Cc1[nH]c(-c2ccc(F)cc2)cc1C(=O)N1CCN(c2ccc(Cl)cc2)CC1`, the Potency was 25.1 µM (active). The figure for `O=C(Nc1ccc(Cl)cc1)Nc1ccc(N2CCCC2)c(S(=O)(=O)Nc2ccccc2Cl)c1` is 3.55 µM (active); for `O=C(Cn1nc2ccccc2n1)N/N=C/c1cc([N+](=O)[O-])ccc1O` it is 3.16 µM (active); for `NNC(=O)c1sc2cc(C(F)(F)F)cnc2c1-c1cccs1` it is 28.2 µM (active). For the compound `O=C(N/N=C(\Cc1ncc[nH]1)c1ccccc1)c1cccnc1`, the Potency is 3.16 µM (active). Take `Cc1cc(Oc2ccc(Cl)cc2)nc(-c2ccccn2)n1`: the Potency entry is “inactive”. On to `O=C(Cc1ccc(-c2ccccc2)cc1)Nc1ccccn1`, for which the Potency is 15.8 µM (active). On to `COc1cc2c3nnc(-c4ccc(F)cc4)c-3cn(Cc3ccc(F)cc3)c2cc1OC`, for which the Potency was 2.82 µM (active). In the case of `C/C(=N\NC(=O)Cc1ccc(Cl)cc1)c1ccccc1O`, the Potency is 14.1 µM (active). The same measure for `S=C(NC1CCCCC1)N1CCOCCOCCN(C(=S)NC2CCCCC2)CCOCCOCC1`: 3.16 µM (active). Consider `CCOc1ccc(CCNC(=O)c2ccc(OCc3c(C)noc3C)cc2)cc1OCC`, for which the Potency result was “inactive”.

Turning to `CC(C)(C)c1ccc(OCCCC(=O)NNC(=O)c2ccccc2O)cc1`, the Potency was 25.1 µM (active).

With `Oc1ccc(C2CNCc3sccc32)cc1O` (centres undefined), the Potency result was “inactive”. The same measure for `O=C(N/N=C/c1ccccc1O)C1CC(=O)N(c2ccc(F)cc2)C1` (centres undefined): 3.55 µM (active).

Turning to `FC(F)(F)c1cc(-c2ccccn2)nc2cc(-c3ccccc3)nn12`, the Potency result was “inactive”. The same measure for `CN(C)CCNc1ncnc2c1sc1nc(N3CCCC3)c3c(c12)CC(C)(C)OC3`: 25.1 µM (active); for `COc1ccc(C)cc1Nc1nc(N)c2cc(OC)c(OC)cc2n1`: 2.82 µM (active). Take `CC(N)c1csc(NC(=O)c2cc(C(C)(C)C)nn2Cc2ccccc2)n1` (centres undefined): the Potency is 3.16 µM (active).

With `COc1ccccc1CNc1nc(NCc2ccc(NC(C)=O)cc2)c2sccc2n1`, the Potency is 3.16 µM (active). Take `CC[C@]12c3[nH]c4ccc(Cl)cc4c3CCN1C(=O)[C@@H](CC(=O)NCC13CC4CC(CC(C4)C1)C3)C[C@@H]2C(=O)N1CCN(C(=O)c2ccco2)CC1`: the Potency was 3.55 µM (active). The same measure for `Cc1cc(SCC(=O)NN)c2cc(Br)ccc2n1`: “inactive”. Consider `COc1cc(CC(=O)Nc2nc(-c3ccc(F)c(F)c3)cs2)cc(OC)c1OC`, for which the Potency was 3.98 µM (active). The same measure for `O=C(CN1C(=O)c2ccccc2S1(=O)=O)c1ccc(O)c(O)c1`: “inactive”; for `O=C1CCCC(O)=C1C=NCc1ccccc1`: “inactive”. The figure for `COc1cccc2c1C(=N)c1c(O)c3c(c(O)c1C2=O)CC(O)(C(C)=O)CC3OC1CC(N)C(O)C(C)O1` (centres undefined) is 0.224 µM (active); for `O=C(CCCN1C(=O)S/C(=C\c2ccccc2)C1=O)NNC(=O)c1ccccc1O` it is 2.24 µM (active). The same measure for `Cc1cc[n+](C(C)C(=O)c2ccc(-c3ccccc3)cc2)cc1` (centres undefined): 14.1 µM (active); for `O=C(N/N=C/c1c(O)ccc2ccccc12)c1cccc(C(F)(F)F)c1`: 1 µM (active); for `COC(=O)C1=C(C)N(Cc2ccccc2)C(=NCCc2cccnc2)N[C@H]1c1ccc(Br)cc1`: 25.1 µM (active). For the compound `Cc1ccc(N2CC(C(=O)Nc3nccs3)CC2=O)cc1Cl` (centres undefined), the Potency was 2.24 µM (active). The same measure for `Cn1nnnc1Sc1ncnc2scc(Br)c12`: 28.2 µM (active). The same measure for `Oc1ccc(N2CCN(c3ccnc4cc(Cl)ccc34)CC2)cc1`: 15.8 µM (active). The figure for `O=C(CNC(=O)c1ccc(F)cc1)N/N=C/c1cc(Br)ccc1OC(=O)/C=C/c1ccco1` is 15.8 µM (active); for `Cc1cc(C)n(-c2nc(Nc3ccccc3C(F)(F)F)nc(-n3nc(C)cc3C)n2)n1` it is 3.16 µM (active); for `COc1ccccc1N1C(=O)N(C(C)=O)C2C1Nc1ccccc1N2C` (centres undefined) it is “inactive”. Regarding `C=CCOc1ccc(CNc2ccc3[nH]c(=O)[nH]c3c2)cc1OC`, the Potency entry is “inactive”. The figure for `Clc1ccc(SCc2cc(N3CCOCC3)nc(-c3ccccn3)n2)cc1` is 5.01 µM (active); for `CCOc1ccccc1NC(=O)CCCc1nc2ccccc2c(=O)[nH]1` it is 2.51 µM (active).

On to `COc1cccc(CNCCc2c[nH]c3ccccc23)c1OCc1ccc(F)cc1`, for which the Potency was 3.98 µM (active). The same measure for `N#CCc1nc2ccccc2c(=O)[nH]1`: “inactive”; for `CC(C)[C@@H]1CC[C@@H](C)C[C@H]1OC(=O)C[n+]1cc(-c2ccc(Cl)cc2)n2c1CCCCC2`: 15.8 µM (active); for `Cc1cccc(OCCCC(=O)Nc2nc3ccccc3[nH]2)c1`: 0.891 µM (active). Turning to `S=C(Nc1ccccc1)Nc1ccc(OCc2ccc(Cl)cc2Cl)cc1`, the Potency was 2.51 µM (active). Take `CCCCCc1ccc(OCCCC[n+]2cccc(C)c2)c(CCCCC)c1`: the Potency was 14.1 µM (active). The figure for `Oc1c(C(Nc2ccccn2)c2ccccn2)ccc2cccnc12` (centres undefined) is 3.16 µM (active). The same measure for `CC(Nc1ccccc1CO)C(=O)Nc1cccc(Cl)c1Cl` (centres undefined): 2.24 µM (active); for `O=C(Nc1ccccc1C(=O)Nc1nnc(C(F)(F)F)s1)c1ccccc1`: 1.78 µM (active). The figure for `O=C(CNc1ccccc1)N/N=C/c1c(O)ccc2ccccc12` is 0.562 µM (active); for `O=C(COc1ccc(Cl)cc1)N/N=C/c1cccc2cccnc12` it is 25.1 µM (active); for `CCOc1ccc(Nc2c3ccccc3nc3ccccc23)cc1` it is 12.6 µM (active).

Consider `Cc1ccc(/C=C2\SC(=S)N(CCCC(=O)NC3CCCC3)C2=O)cc1`, for which the Potency is 1.41 µM (active). In the case of `Cc1nnc(SCC(N)=O)n1CC1CCCO1` (centres undefined), the Potency result was “inactive”. Regarding `CCN(c1ccccc1)S(=O)(=O)c1ccc(C(=O)N(CCCN(C)C)c2nc3c(C)cccc3s2)cc1`, the Potency was 25.1 µM (active). The figure for `CCn1c2ccccc2c2cc(NC(=O)COC(=O)Cc3cn4ccsc4n3)ccc21` is 1.26 µM (active). Regarding `CCN(CC)c1ccc(/C=C/c2cccc[n+]2C)c(OC)c1`, the Potency was 2.51 µM (active). For the compound `COc1cccc(C2CC(c3c(-c4ccccc4)c4cc(Cl)ccc4[nH]c3=O)=NN2S(C)(=O)=O)c1OC` (centres undefined), the Potency was 2.82 µM (active).

With `COc1cccc(C=NNC(=O)c2ccncc2)c1O`, the Potency is 15.8 µM (active). In the case of `COc1cc(/C=N/Nc2snc(SC)c2C#N)cc(OC)c1OC`, the Potency was 3.16 µM (active). On to `N#CC1=C(N)N2C(=C(C#N)C1c1cccc(Br)c1)Nc1ccccc12` (centres undefined), for which the Potency was 3.16 µM (active). For `COc1ccccc1-n1c(-c2ccccc2)c[n+]2c1CCc1ccccc1-2`, the Potency was 7.94 µM (active). The figure for `CCCCCn1c(=O)c2ccccc2n2c(CCl)nnc12` is 15.8 µM (active); for `O=C(Nc1nc(NC(=O)c2ccco2)n(-c2ccccc2)n1)c1ccccc1` it is 3.16 µM (active); for `COc1cc(NS(=O)(=O)c2ccc(N/C=C(\C#N)c3nc4cc(Cl)ccc4o3)cc2)nc(OC)n1` it is 3.98 µM (active). With `Cc1c(C(=O)Nc2ccc(-c3nnc4n3CCCCC4)cc2)oc2c1ccc1ccccc12`, the Potency was 3.16 µM (active). On to `CC(=O)N/N=C/c1cc(C(C)(C)C)cc(/C=N/NC(C)=O)c1O`, for which the Potency is 2.82 µM (active). The figure for `CCCC(=O)NC(c1ccco1)c1cc(Cl)c2cccnc2c1O` (centres undefined) is 11.2 µM (active); for `COc1ccccc1N1CCN(c2ccnc3cc(Cl)ccc23)CC1` it is 12.6 µM (active). The figure for `Cc1cc(C)c2nc(NNC(=O)c3ccc(S(=O)(=O)N4CC(C)CC(C)C4)cc3)sc2c1` (centres undefined) is 3.55 µM (active); for `CCN(CC)S(=O)(=O)c1cccc(C(=O)N/N=C(\C)c2ccc(O)cc2O)c1` it is 3.16 µM (active).
